# Source: PubChem BioAssay AID720555 (National Center for Advancing Translational Sciences (NCATS), 2013)
# Several values for one entry are separate records, joined by “and”; a condition that tells them apart may be missing. Identical values can stand only once. Records with an inconclusive call do not appear. Activity calls are given as the source filed them. Calls follow the shape of the dose curve; as a rule, active = well fitted inhibition curve with a large enough effect; inconclusive = small, poorly fitted or top-dose-only effect; inactive = no such curve, though single readings can be large or run the other way.
# Molecular target: RecQ-like DNA helicase BLM (Homo sapiens) (UniProt P54132)
# Assay: qHTS for Inhibitors of Bloom's syndrome helicase (BLM): Helicase DNA unwinding fluorescent orthogonal confirmatory assay for SAR
# Details: fluorescence, orthogonal confirmation; series mostly up to 55.6 µM; activity change, negative = inhibition: at the top concentration
# Excerpt: Human RecQ DNA helicases participate in maintenance of genome stability and DNA repair. While other types of helicases have been explored as targets for drug development, members of the RecQ family have remained less well characterized. Mutations of the Bloom helicase gene have been associated with the rare human genetic disease called Bloom syndrome. […] Moreover, identified inhibitors can be used in cells and animal models to examine the consequences of inhibition on the survival of cancer cells where it has been shown that BLM plays an important role.
# A fluorescence-based, biochemical assay in 1536 well format was developed to evaluate inhibition of BLM DNA unwinding activity. This assay was used to screen the MLPCN library. The resulting compounds were subjected to orthogonal and secondary biochemical assays to triage the initial hits, to classify compounds based on mode of action and to derive structure activity relationships (SARs) of candidate effectors. The data herein is the result of the Helicase DNA unwinding fluorescent orthogonal confirmatory assay. This fluorescent-based assay employs a purified BLM enzyme and utilizes gel electrophoresis to monitor the helicase-mediated unwinding of a fluorescently-labeled DNA substrate. For this assay decrease in the single-stranded DNA product band on the gel = inhibition of the BLM helicase activity. Inhibition is the desired outcome for this assay.
# NIH Chemical Genomics Center [NCGC]
# NIH Molecular Libraries Probe Centers Network [MLPCN]
# Assay Submitter (PI): Opher Gileadi, Structural Genomics Consortium, University of Oxford, UK
# Unwinding assay for the BLM helicase was carried out in a reaction buffer containing 50 mM Tris-HCl pH 7.5, 50mM NaCl, 2mM MgCl2, 2mM ATP, 1mM DTT, and 0.1 mg/ml BSA. Optimal substrate and enzyme concentrations as well as reaction times were determined experimentally. All reactions were performed at room temperature and terminated by the addition of loading buffer containing 20mM EDTA and 2.5% bromophenol blue. Reaction products were then separated on 15% non-denaturing polyacrylamide gels in 1x TAE, and the DNA was visualized using the Bio-Rad ChemiDocTM XRS Gel Imager. Substrate and product bands were quantified using ImageJ. The data was normalized against no-inhibitor and no-enzyme controls.
# RecQ-like DNA helicase BLM (Homo sapiens), sequence (P54132 whole entry, looked up): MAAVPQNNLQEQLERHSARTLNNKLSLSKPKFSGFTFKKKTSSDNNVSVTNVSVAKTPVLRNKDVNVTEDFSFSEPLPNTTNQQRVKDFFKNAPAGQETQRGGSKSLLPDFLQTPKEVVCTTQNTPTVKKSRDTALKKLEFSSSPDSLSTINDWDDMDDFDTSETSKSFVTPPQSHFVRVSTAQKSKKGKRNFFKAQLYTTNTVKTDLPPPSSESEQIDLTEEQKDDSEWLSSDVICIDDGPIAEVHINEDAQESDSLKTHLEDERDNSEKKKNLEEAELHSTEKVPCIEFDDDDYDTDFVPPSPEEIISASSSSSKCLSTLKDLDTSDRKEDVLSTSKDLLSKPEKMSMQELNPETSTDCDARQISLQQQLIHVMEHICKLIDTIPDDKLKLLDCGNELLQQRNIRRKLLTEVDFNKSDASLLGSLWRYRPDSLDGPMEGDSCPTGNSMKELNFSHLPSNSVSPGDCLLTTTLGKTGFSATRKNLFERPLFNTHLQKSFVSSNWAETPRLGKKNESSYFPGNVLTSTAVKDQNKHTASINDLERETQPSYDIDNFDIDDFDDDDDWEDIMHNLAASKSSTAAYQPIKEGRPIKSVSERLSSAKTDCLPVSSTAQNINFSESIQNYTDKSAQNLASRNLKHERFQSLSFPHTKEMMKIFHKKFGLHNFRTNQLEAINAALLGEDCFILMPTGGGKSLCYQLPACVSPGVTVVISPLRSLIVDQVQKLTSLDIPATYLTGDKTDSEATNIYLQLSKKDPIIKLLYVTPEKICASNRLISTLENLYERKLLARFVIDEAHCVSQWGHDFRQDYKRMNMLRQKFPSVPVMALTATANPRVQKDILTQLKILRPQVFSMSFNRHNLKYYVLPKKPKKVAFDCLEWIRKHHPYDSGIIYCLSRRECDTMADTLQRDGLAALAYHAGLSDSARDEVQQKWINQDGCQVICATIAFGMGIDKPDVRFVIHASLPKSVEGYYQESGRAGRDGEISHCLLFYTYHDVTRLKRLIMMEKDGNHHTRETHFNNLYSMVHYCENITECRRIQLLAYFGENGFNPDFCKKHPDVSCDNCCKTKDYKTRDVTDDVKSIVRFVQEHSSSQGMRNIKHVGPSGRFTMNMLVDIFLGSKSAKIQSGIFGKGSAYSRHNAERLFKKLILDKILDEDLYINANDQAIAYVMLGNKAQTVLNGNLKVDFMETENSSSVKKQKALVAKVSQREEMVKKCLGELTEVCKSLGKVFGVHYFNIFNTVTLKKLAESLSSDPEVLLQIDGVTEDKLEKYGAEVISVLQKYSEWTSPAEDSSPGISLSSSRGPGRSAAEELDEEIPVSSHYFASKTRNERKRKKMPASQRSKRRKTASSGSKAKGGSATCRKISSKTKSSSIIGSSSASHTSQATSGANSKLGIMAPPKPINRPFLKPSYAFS
Structure (SMILES),"activity change, negative = inhibition",Potency
Cc1cc(NC(=O)Nc2nnc(C3CCCCC3)s2)ccc1Br,-10.8% (inactive),–
Cc1cnccc1-c1nnc(NC(=O)Nc2ccc(F)c(C(F)(F)F)c2)s1,–,1.26 µM (active)
COc1ccc(NC(=O)Nc2ccc(-c3nc4ccccc4[nH]3)cc2)cc1OC,10.2% (inactive),–
O=C(NCc1ccccc1)Nc1nnc(-c2ccncc2)s1,-10.1% (inactive),–
O=C(Nc1ccc(Br)cc1)Nc1nnc(-c2ccncc2)s1,–,12.6 µM (active)
O=C(Nc1ccc(Cl)c(C(F)(F)F)c1)Nc1cccc(-c2ccncc2)n1,–,20 µM (active)
O=C(Nc1ccc(F)c(C(F)(F)F)c1)Nc1nc(-c2ccncc2)cs1,-3.13% [at 53.6 µM] (inactive),–
O=C(Nc1ccc2ccccc2c1)Nc1nnc(-c2ccccc2)s1,4.37% (inactive),–
CCOC(=O)c1cccc(NC(=O)Nc2nnc(-c3ccncc3)s2)c1,10.3% (inactive),–
O=C(Nc1cc(F)cc(F)c1)Nc1nnc(-c2ccncc2)s1,–,15.8 µM (active)
O=C(Nc1cc(C(F)(F)F)cc(C(F)(F)F)c1)Nc1nnc(-c2ccncc2)s1,–,12.6 µM (active)
Cc1cc(NC(=O)Nc2nnc(-c3ccncc3)s2)ccc1-c1cn[nH]c1,–,11.2 µM (active)
CN1CCN(c2nnc(NC(=O)Nc3ccc(Cl)c(Cl)c3)s2)CC1,8.47% (inactive),–
O=C(Nc1nnc(-c2ccncc2)s1)Nc1ccc(Cl)cc1F,–,28.2 µM (active)
N#Cc1cc(NC(=O)Nc2nnc(-c3ccncc3)s2)ccc1-c1ccc[nH]1,–,3.55 µM (active)
O=C(Nc1ccc(Cl)c(Cl)c1)Nc1nnc(-c2ccncc2)s1,–,1.58 µM (active)
Cc1cc(NC(=O)Nc2nnc(-c3cccnc3)s2)ccc1Cl,–,7.94 µM (active) and 3.98 µM (active)
O=C(Nc1ccc(Br)c(Br)c1)Nc1nnc(-c2ccncc2)s1,–,5.01 µM (active)
Cc1cc(NC(=O)Nc2cccc(-c3ccncc3)n2)ccc1Br,–,12.6 µM (active)
O=C(Nc1ccc2ccccc2c1)Nc1nnc(-c2ccccc2Cl)s1,-10.2% (inactive),–

Structure (SMILES),"activity change, negative = inhibition",Potency
O=C(Nc1ccc(Cl)c([N+](=O)[O-])c1)Nc1cccc(-c2ccncc2)n1,–,2.82 µM (active)
O=C(Nc1nnc(-c2ccncc2)s1)Nc1ccc(Cl)c2ccccc12,–,14.1 µM (active)
Cc1cc(NC(=O)Nc2nnc(C3CCCCC3)s2)ccc1F,2.36% (inactive),–
O=C(Nc1ccc2ccccc2c1)Nc1nnc(-c2ccncc2)o1,-6.58% (inactive),–
S=C(Nc1ccc(Cl)c(Cl)c1)Nc1nnc(-c2ccncc2)s1,–,3.98 µM (active)
Cc1cc(NC(=O)Nc2nnc(C3CCCCC3)s2)ccc1Cl,8.63% (inactive),–
COc1ccc(-c2nnc(NC(=O)Nc3ccc4ccccc4c3)s2)cc1OC,-6.42% (inactive),–
Cc1cc(Nc2c(Nc3nnc(-c4ccncc4)s3)c(=O)c2=O)ccc1Cl,–,22.4 µM (active)
N/C(=N\c1nnc(-c2ccncc2)s1)Nc1ccc(F)c(C(F)(F)F)c1,–,35.5 µM (active)
N#CN/C(=N\c1nnc(-c2ccncc2)s1)Nc1ccc(F)c(C(F)(F)F)c1,–,3.16 µM (active)
O=C(Nc1ccc(-c2cn[nH]c2)cc1)Nc1nnc(-c2ccncc2)s1,–,31.6 µM (active)
O=C(Nc1ccc(Cl)c([N+](=O)[O-])c1)Nc1nnc(-c2ccncc2)s1,–,1 µM (active)
N#Cc1cc(NC(=O)Nc2nnc(-c3ccncc3)s2)ccc1Br,–,0.501 µM (active)
CC(=O)c1ccc(NC(=O)Nc2nnc(-c3ccncc3)s2)cc1,3.44% (inactive),–
O=C(Nc1ccc(-c2nc3ccccc3[nH]2)cc1)Nc1ccc2c(c1)CCCO2,-2% (inactive),–
N#Cc1cc(NC(=O)Nc2nnc(-c3ccncc3)s2)ccc1F,–,1.41 µM (active)
N#Cc1cc(NC(=O)Nc2nnc(-c3ccncc3)s2)ccc1Cl,–,0.398 µM (active)
Cc1cc(NC(=O)Nc2nnc(-c3cccnc3)s2)ccc1Br,–,5.62 µM (active)
O=C(Nc1ccc(-c2cn[nH]c2)c(C(F)(F)F)c1)Nc1nnc(-c2ccncc2)s1,–,15.8 µM (active)
O=C(Nc1ccc(Cl)c(Cl)c1)Nc1nc(-c2ccncc2)cs1,–,28.2 µM (active)
